Experimental data taken from PubChem BioAssay (EPA / NIEHS).
Inconclusive results are not listed. The source made the active and inactive calls. The calls were made as follows, unless noted: active = hit-call score of the fitted dose curve at least 0.9, where 1 is the maximum; inactive = score below 0.9.

How the values were obtained:
[1] = UKN4_HCS_LUHMES_neurite_outgrowth: University of Konstanz (UKN) Leist Lab Neurite Outgrowth Assay in human LUHMES cells (UKN4) (AID 2284206); settings: actives raise or lower the signal
Procedure, shortened: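 After 24 h compound treatment beginning shortly after replating of 2-day-differentiated LUHMES cells, calcein-AM and H-33342 live staining allowed high-content imaging of neurite area and viability. Fitted bidirectionally against DMSO.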

[2] = IUF_NPC1b_proliferation_BrdU_72hr: Leibniz Research Institute for Environmental Medicine (IUF) 72-hour Neural Progenitor Cell Bromodeoxyuridine (BrdU) Proliferation Assay (NPC1b) (AID 2284207)
Procedure, shortened: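 Luminescent BrdU ELISA measured DNA synthesis during the last 16 h of a 72 h exposure of primary human neural progenitor spheres grown with EGF and FGF. Signal was fitted relative to DMSO controls.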

[3] = IUF_NPC1a_proliferation_area_72hr: Leibniz Research Institute for Environmental Medicine (IUF) 72-hour Neural Progenitor Cell Proliferation Area Assay (NPC1a) (AID 2284208)
Procedure, shortened: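 Read-out: increase in sphere area over 72 h by automated phase-contrast imaging, fitted in positive direction versus DMSO baseline. One hNPC sphere (0.25-0.35 mm) per well in EGF/FGF medium; growth-factor withdrawal served as positive control.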

[4] = IUF_NPC1_viability_72hr: Viability Assessment at 72 hours in the Leibniz Research Institute for Environmental Medicine (IUF) Neural Progenitor Cell Proliferation Assay (NPC1) (AID 2284209)
Procedure, shortened: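 Viability was measured by resazurin-to-resorufin fluorescence (alamar blue) after 72 h of continuous exposure without compound renewal. Each well held one hNPC sphere (gestational week 16-19 fetal cortex, 0.25-0.35 mm) cultured in EGF/FGF proliferation medium at 37C and pH 7.2-7.6.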

[5] = CCTE_Mundy_HCI_Cortical_NOG_NeuriteLength: CCTE's Neurite Outgrowth Assay in rat cortical cells for Neurite Length, Mundy Lab (AID 2284213)
Procedure, shortened: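 First, rat primary cortical cells were plated and, 2 h later, given test chemical as a 1/10 dilution. Finally, βIII-tubulin immunostaining enabled automated imaging of neurite length.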

[6] = CCTE_Mundy_HCI_Cortical_Synap_Neur_Matur_NeuriteLength: CCTE's Synaptogenesis and Neurite Maturation Assay in rat cortical cells for Neurite Length, Mundy Lab (AID 2284214)
Procedure, shortened: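 Neurite length quantified by automated high-content imaging of MAP2, synaptophysin and Hoechst staining. Rat cortical cells received chemical from DIV 7 to DIV 12 […], glial growth arrested by AraC at DIV 5; DMSO baseline.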

[7] = CCTE_Mundy_HCI_Cortical_Synap_Neur_Matur_NeuriteSpotCountPerNeuron: CCTE's Synaptogenesis and Neurite Maturation Assay in rat cortical cells for Neurite Spot Count per Neuron Count, Mundy Lab (AID 2284215)
Procedure, shortened: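 Rat primary cortical cells received AraC at DIV 5, then chemicals with a media change at DIV 7, and were fixed at DIV 12. Synaptophysin puncta on MAP2-stained neurites per neuron were counted by high-content imaging, fitted relative to DMSO.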

[8] = CCTE_Mundy_HCI_Cortical_Synap_Neur_Matur_SynapseCount: CCTE's Synaptogenesis and Neurite Maturation Assay in rat cortical cells for Synapse Count, Mundy Lab (AID 2284218)
Procedure, shortened: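 High-content imaging of synaptophysin puncta per MAP2-positive neuron (Hoechst nuclei) in rat cortical cells exposed DIV 7–12 after glial arrest with AraC at DIV 5; decrease relative to DMSO scored.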

[9] = CCTE_Mundy_HCI_hN2_NOG_NeuriteCount: CCTE's Neurite Outgrowth Assay in human hN2 cells for Neurite Count, Mundy Lab (AID 2284219; active = hit-call score of the fitted dose curve at least 0.9, where 1 is the maximum)
Procedure, shortened: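 In this morphology assay, hNP1-derived neurons received test chemical 2 h post-plating and were fixed two days later in warm paraformaldehyde/sucrose containing Hoechst 33342. Neurites, labelled by rabbit anti-βIII-tubulin (1:800) and Alexa Fluor-488 (1:500), were counted automatically.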

[10] = CCTE_Mundy_HCI_hN2_NOG_NeuriteLength: CCTE's Neurite Outgrowth Assay in human hN2 cells for Neurite Length, Mundy Lab (AID 2284220; active = hit-call score of the fitted dose curve at least 0.9, where 1 is the maximum)
Procedure, shortened: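 Read-out is neurite length from high-content imaging of βIII-tubulin/Alexa Fluor-488-labelled neurons, referenced to DMSO controls.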

[11] = CCTE_Mundy_HCI_hN2_NOG_NeuronCount: CCTE's Neurite Outgrowth Assay in human hN2 cells for Neuron Count, Mundy Lab (AID 2284221; active = hit-call score of the fitted dose curve at least 0.9, where 1 is the maximum)
Procedure, shortened: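 Read-out is the number of betaIII-tubulin-positive neurons imaged by automated high-content analysis, with DMSO as negative control.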

[12] = CCTE_Mundy_HCI_Cortical_Synap_Neur_Matur_CellBodySpotCount: CCTE's Synaptogenesis and Neurite Maturation Assay in rat cortical cells for Cell Body Spot Count, Mundy Lab (AID 2284223)
Procedure, shortened: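 Rat primary cortical cultures received AraC at DIV 5 to arrest glia, were dosed with chemical at DIV 7 with media change, and were fixed at DIV 12 (288.33 h). Synaptophysin puncta on MAP2-positive cell bodies per neuron were counted by high-content imaging versus DMSO.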

[13] = UKN4_HCS_LUHMES_cell_viability: Viability Assessment in the University of Konstanz (UKN) Leist Lab Neurite Outgrowth Assay in human LUHMES cells (UKN4) (AID 2284232)
Procedure, shortened: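 Viability was read by high-content imaging of calcein-AM/H-33342-stained cells after 24 h toxicant exposure, staining included. Cells: human LUHMES on day 2 of dopaminergic differentiation, dosed shortly after attachment; DMSO baseline, bidirectional curve fitting.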

[14] = UKN2_HCS_IMR90_cell_viability: Viability Assessment in the University of Konstanz (UKN) Leist Lab Neural Crest Cell Migration Assay in human induced IMR90 Pluripotent Stem Cells (UKN2) (AID 2284233);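 also: cells exposed to compound for 24 h after a 24 h migration phase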
Procedure, shortened: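 Viability read as calcein-AM fluorescence by high-content imaging, Hoechst co-stain, 30 min. Human iPSC (IMR90) neural crest cells had migrated 24 h into stopper-defined gaps before 24 h chemical exposure. Fitted bidirectionally relative to DMSO.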

[15] = CCTE_Mundy_HCI_Cortical_NOG_NeuronCount: CCTE's Neurite Outgrowth Assay in rat cortical cells for Neuron Count, Mundy Lab (AID 2284236; active = hit-call score of the fitted dose curve at least 0.9, where 1 is the maximum;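 also: neurons counted by imaging betaIII-tubulin and Hoechst stained cortical cells; cells exposed to compound for about 48 hours before fixation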)
Procedure, shortened: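 Read-out: neuron number by high-content imaging of betaIII-tubulin (Alexa Fluor-488) and Hoechst-labelled rat primary cortical cells.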

[16] = CCTE_Mundy_HCI_hNP1_Casp3_7: CCTE's Caspase-Glo 3/7 Assay in human neuroprogenitor cells for Apoptosis, Mundy Lab (AID 2284240)
Procedure, shortened: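 Luminescent caspase-3/7 readout, 26.5 h post-dose, in human neural progenitor cells from WA09 embryonic stem cells. Cells grew 40–44 h at 37 °C, 5% CO2 before chemical addition. Activity analysed as signal increase over DMSO baseline.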

[17] = IUF_NPC2c_oligodendrocyte_migration_120hr: Leibniz Research Institute for Environmental Medicine (IUF) 120-hour Neural Progenitor Cell Migration Assay for Oligodendrocyte Migration (NPC2c) (AID 2284297);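 also: O4-positive oligodendrocyte migration distance divided by radial glia migration distance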
Procedure, shortened: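 Human fetal cortex-derived neural progenitor spheres (0.3 mm) were plated on poly-D-lysine/laminin in N2 differentiation medium and exposed to 7 concentrations for 120 h, with half-medium renewal at day 3. Oligodendrocyte migration distance was normalized to radial glia migration, relative to DMSO.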

[18] = IUF_NPC2a_radial_glia_migration_120hr: Leibniz Research Institute for Environmental Medicine (IUF) 120-hour Neural Progenitor Cell Migration Assay for Radial Glia Migration (NPC2a) (AID 2284298)
Procedure, shortened: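 Single 0.3 mm primary human fetal-cortex (GW 16-19) NPC spheres were plated on poly-D-lysine/laminin in N2 differentiation medium and exposed from day 0 for 120 h, half-medium refreshed day 3. Migration distance came from Hoechst nuclei-density imaging, relative to DMSO.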

[19] = IUF_NPC2a_radial_glia_migration_72hr: Leibniz Research Institute for Environmental Medicine (IUF) 72-hour Neural Progenitor Cell Migration Assay for Radial Glia Migration (NPC2a) (AID 2284299)
Procedure, shortened: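 Radial glia migration (µm, sphere core edge to migration front, four directions averaged) from brightfield images at 72 h; hNPC spheres differentiating on PDL/laminin in N2 medium, compound exposure at 7 concentrations from plating.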

[20] = IUF_NPC2b_neuronal_migration_120hr: Leibniz Research Institute for Environmental Medicine (IUF) 120-hour Neural Progenitor Cell Migration Assay for Neuron Migration (NPC2b) (AID 2284300)
Procedure, shortened: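 Primary human fetal cortex neural progenitor spheres (0.3 mm) plated on poly-D-lysine/laminin in N2 differentiation medium, exposed 120 h with half-medium refresh at day 3. TUBB3-stained neuron distance from sphere core, normalized to radial glia migration, versus DMSO.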

[21] = IUF_NPC3_neuronal_differentiation_120hr: Leibniz Research Institute for Environmental Medicine (IUF) 120-hour Neuronal Differentiation Assay (NPC3) (AID 2284301)
Procedure, shortened: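 hNPC spheres, PDL/laminin, DMEM/F12 3:1 + 1% N2, 37C, 5% CO2; 7 concentrations + solvent control, 5 d exposure, half-change day 3. Fix 120 h; TUBB3/Hoechst ICC, CNN neuron calling; % neurons vs nuclei, DMSO-normalized.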

[22] = IUF_NPC4_neurite_length_120hr: Leibniz Research Institute for Environmental Medicine (IUF) 120-hour Neuronal Morphology Assay for Neurite Length (NPC4) (AID 2284302)
Procedure, shortened: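 hNPC spheres (0.3 mm, fetal brain GW 16-19) on PDL/laminin, DMEM:F12 3:1 + 1% N2, 37C 5% CO2; 7 concs + solvent control, day 0-5, half medium change d3; fix 120 h, TUBB3 ICC, mean neurite length um vs DMSO.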

[23] = IUF_NPC5_oligodendrocyte_differentiation_120hr: Leibniz Research Institute for Environmental Medicine (IUF) 120-hour Oligodendrocyte Differentiation Assay (NPC5) (AID 2284304; active = hit-call score of the fitted dose curve at least 0.9, where 1 is the maximum;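 also: primary human fetal neural progenitor spheres plated to migrate and differentiate; share of O4-positive cells among Hoechst nuclei found by CNN image analysis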)
Procedure, shortened: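 Primary human fetal (GW 16-19) neural progenitor spheres (0.3 mm) plated on poly-D-lysine/laminin in N2 differentiation medium, exposed from day 0 for 120 h with half-medium refresh at day 3; O4-positive cells as percent of Hoechst nuclei, CNN-identified, versus DMSO.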

[24] = IUF_NPC4_neurite_area_120hr: Leibniz Research Institute for Environmental Medicine (IUF) 120-hour Neuronal Morphology Assay for Neurite Area (NPC4) (AID 2284305; active = hit-call score of the fitted dose curve at least 0.9, where 1 is the maximum)
Procedure, shortened: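 hNPC spheres on PDL/laminin, N2 medium, 37C/5% CO2; dosed day 0, half-medium refresh day 3; fixed 120 h; TUBB3/Hoechst ICC, high-content imaging; neurite area = mean pixels per neuron (nuclei excluded); DMSO baseline, max 0.1%.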

[25] = IUF_NPC2-5_cytotoxicity_72hr: Cytotoxicity Assessment at 72 hours in the Leibniz Research Institute for Environmental Medicine (IUF) Neural Progenitor Cell Migration and Differentiation Assay for Cytotoxicity (NPC2-5) (AID 2284306; active = hit-call score of the fitted dose curve at least 0.9, where 1 is the maximum;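 also: LDH release into supernatant measured by resorufin fluorescence marking membrane damage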)
Procedure, shortened: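 hNPC spheres (0.3 mm), PDL/laminin, DMEM/F12 3:1 + 1% N2; cpd from d0, 7 concs + SC, DMSO max 0.1%; half-medium refresh d3. Readout: supernatant LDH via resorufin fluorescence (RFU), 72 h; gain-of-signal fit.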

[26] = IUF_NPC2-5_cytotoxicity_120hr: Cytotoxicity Assessment at 120 hours in the Leibniz Research Institute for Environmental Medicine (IUF) Neural Progenitor Cell Migration and Differentiation Assay (NPC2-5) (AID 2284307; active = hit-call score of the fitted dose curve at least 0.9, where 1 is the maximum)
Procedure, shortened: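 Human fetal neural progenitor spheres (0.3 mm, GW 16-19 cortex) were plated on poly-D-lysine/laminin in N2 differentiation medium and exposed for 120 h, with half-medium refresh at day 3. LDH release into supernatant was read by resorufin fluorescence.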

[27] = IUF_NPC2-5_cell_number_120hr: Cell Number Assessment at 120 hours in the Leibniz Research Institute for Environmental Medicine (IUF) Neural Progenitor Cell Migration and Differentiation Assay (NPC2-5) (AID 2284308);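 also: count of Hoechst-stained nuclei in migration zone around plated human neural progenitor spheres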
Procedure, shortened: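 Primary human fetal neural progenitor spheres (GW 16-19, 0.3 mm) plated on poly-D-lysine/laminin in N2 differentiation medium, exposed from day 0 for 120 h with half-medium refresh at day 3; Hoechst-positive nuclei counted in migration area versus DMSO control.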

[28] = IUF_NPC2-5_viability_120hr: Viability Assessment at 120 hours in the Leibniz Research Institute for Environmental Medicine (IUF) Neural Progenitor Cell Migration and Differentiation Assay (NPC2-5) (AID 2284312)
Procedure, shortened: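 Human fetal neural progenitor spheres (0.3 mm) plated on poly-D-lysine/laminin in N2 differentiation medium, exposed 120 h with half-medium refresh at day 3. Viability by alamar blue resazurin fluorescence; 7 concentrations, DMSO max 0.1%.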

Measured: outcome

CC(C)(C)NCC(O)c1cc(O)cc(O)c1 (stereo not drawn)
inactive: all assays above
